{"source": "PubChem BioAssay AID504400", "about": "(The Scripps Research Institute Molecular Screening Center, 2011)", "system": "Rolipram", "experiment": "CYP450 and receptor off-target profile – biochemical, Ricerca HitProfilingScreen, selectivity assay for S1P4 agonist project, late-stage follow-up (AID 504400)", "conditions": "Ricerca radioligand binding/enzyme panel plus CYP450, at 10 µM, active compounds read high", "note": "Active and inactive are the calls of the source. The rule behind the calls is not given here.", "data": [{"molecule": "Clc1ccc(OCCOc2ccc(Br)nc2Br)c(Cl)c1", "values": [{"measurement": "inhibition", "result": "-3% (inactive)"}]}]}
